{"source": "the OligoGym collection"}
{"molecular_target": "SKI", "test": "pooled miR-30 sensor sort-seq; sequence = guide strand", "details": "shRNA"}
{"sequence": "TCACTCGCTGACACTGCGGGGG", "sensor-assay potency score (higher = more potent)": -0.224}
{"sequence": "TACGGTCTCGCAGCGCTCGGTG", "sensor-assay potency score (higher = more potent)": -1.18}
{"sequence": "TACACTTGCCGAAGCACTCGTG", "sensor-assay potency score (higher = more potent)": -0.466}
{"sequence": "TGGAGCTCGTCGCACACCGCGT", "sensor-assay potency score (higher = more potent)": -1.77}
{"sequence": "TTTGGCTTCCTTGGTGTCCAGG", "sensor-assay potency score (higher = more potent)": -1.03}
{"sequence": "TAGGAGTAGAAGCTGTCTCGGA", "sensor-assay potency score (higher = more potent)": 0.278}
{"sequence": "TTACACTTGCCGAAGCACTCGT", "sensor-assay potency score (higher = more potent)": 0.441}
{"sequence": "TTCTTCTCGTTCTCGGCGCGGA", "sensor-assay potency score (higher = more potent)": -0.778}
{"sequence": "TTTCTCCTTCACGTCGTCCAGG", "sensor-assay potency score (higher = more potent)": -1.07}
{"sequence": "TTGGTGATGAGCCCGCACGAGG", "sensor-assay potency score (higher = more potent)": -1.78}
{"sequence": "TAGATGTGGAGCTCGTCGCACA", "sensor-assay potency score (higher = more potent)": -1.04}
{"sequence": "TCTCACTCGCTGACACTGCGGG", "sensor-assay potency score (higher = more potent)": -0.587}
{"molecular_target": "SLAIN1", "test": "pooled miR-30 sensor sort-seq; sequence = guide strand", "details": "shRNA"}
{"sequence": "TTCTTCTTGCAGACGAGCCATG", "sensor-assay potency score (higher = more potent)": -1.37}
{"sequence": "TATGTCTTGATACAGATGCTGA", "sensor-assay potency score (higher = more potent)": -0.777}
{"sequence": "TTCTTGAAATTCCATTTCCAGC", "sensor-assay potency score (higher = more potent)": -1.69}
{"sequence": "TATATTAAAACACAAAAGGGAA", "sensor-assay potency score (higher = more potent)": -0.738}
{"sequence": "TTCTTCGGAGCTTATCTCCATT", "sensor-assay potency score (higher = more potent)": -0.767}
{"sequence": "TTGAGTCAAAACTCTGACTATT", "sensor-assay potency score (higher = more potent)": -1.16}
{"sequence": "TGAAGTAGAAGCATAATCTTGC", "sensor-assay potency score (higher = more potent)": 0.776}
{"sequence": "TTTATTGCCAACGAAGGTCTTG", "sensor-assay potency score (higher = more potent)": 0.0936}
{"sequence": "TATTTGAAGGAAAATACTGGGA", "sensor-assay potency score (higher = more potent)": 0.189}
{"sequence": "TTGCCTGAGACTTTCTTCTTGC", "sensor-assay potency score (higher = more potent)": 0.429}
{"sequence": "TTGAGGTGAATAATACTGTTGC", "sensor-assay potency score (higher = more potent)": -0.0982}
{"sequence": "TACATGTCCCTTTTTTTCCTGA", "sensor-assay potency score (higher = more potent)": -0.235}
{"molecular_target": "SLC10A3", "test": "pooled miR-30 sensor sort-seq; sequence = guide strand", "details": "shRNA"}
{"sequence": "TTCAGCAGGTGAGACCTTGATG", "sensor-assay potency score (higher = more potent)": -1.03}
{"sequence": "TCTTGATGGTCAGCACCTCTGT", "sensor-assay potency score (higher = more potent)": -1.25}
{"sequence": "TTGGGTTTTCCGAGAAGTGGGC", "sensor-assay potency score (higher = more potent)": 0.0759}
{"sequence": "TCTCCAATGCTCAAGTAGCGGC", "sensor-assay potency score (higher = more potent)": -0.783}
{"sequence": "AAAGATAAGAGGCAGGAGCAGG", "sensor-assay potency score (higher = more potent)": -0.888}
{"sequence": "TAGTGCATGAGAACTTTGGTGG", "sensor-assay potency score (higher = more potent)": 0.0901}
{"sequence": "TCAAACTCCATCACAGAGCCAT", "sensor-assay potency score (higher = more potent)": -0.169}
{"sequence": "TCTTCAGCAGGTGAGACCTTGA", "sensor-assay potency score (higher = more potent)": -0.622}
{"sequence": "TTAAGGGACCTGTGCCACCACC", "sensor-assay potency score (higher = more potent)": -1.35}
{"sequence": "TAGAGGATTGGGTTTTCCGAGA", "sensor-assay potency score (higher = more potent)": -0.917}
{"sequence": "TTTTCTGAGTGCATAGTGCATG", "sensor-assay potency score (higher = more potent)": -0.554}
{"sequence": "TTGATGCAGAAGTCTCTCCGCT", "sensor-assay potency score (higher = more potent)": -0.433}
{"molecular_target": "SLC10A7", "test": "pooled miR-30 sensor sort-seq; sequence = guide strand", "details": "shRNA"}
{"sequence": "ATGAGGAGTACACTGCTGCTGA", "sensor-assay potency score (higher = more potent)": -0.89}
{"sequence": "TACATCATTATAAACTCTGTAA", "sensor-assay potency score (higher = more potent)": -0.408}
{"sequence": "TTTAGCTCCAGCGATCGCCAGC", "sensor-assay potency score (higher = more potent)": -1.45}
{"sequence": "TTCTGCCTTGATACCATCCAAG", "sensor-assay potency score (higher = more potent)": -1.16}
